Source: PubChem BioAssay (NCI)
This is part of a sample that, as a whole, favours compounds with a hit. Of some 83,000 tested, about 20% had one in any assay.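 Assay: single dose, 48 h. Readout: percent growth (0 = no net growth; negative = cell death). Active: <10.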 A number with no mark means an inactive call. Active and inactive are the calls of the source.

Columns and labels:
Assay in all cases: NCI-60 one-dose screen, 48 h (100 = growth as untreated, 0 = no growth, -100 = all killed)
Details in all cases: 10 µM unless noted
DU-145 prostate = test system: DU-145 prostate
K-562 leukemia = test system: K-562 leukemia
MALME-3M melanoma = test system: MALME-3M melanoma
MDA-MB-231 breast = test system: MDA-MB-231 breast
RXF 393 renal = test system: RXF 393 renal
SF-268 CNS = test system: SF-268 CNS
SF-295 CNS = test system: SF-295 CNS
SF-539 CNS = test system: SF-539 CNS
UACC-257 melanoma = test system: UACC-257 melanoma
M14 melanoma = test system: M14 melanoma

| Structure (SMILES) | growth (DU-145 prostate) | growth (K-562 leukemia) | growth (MALME-3M melanoma) | growth (MDA-MB-231 breast) | growth (RXF 393 renal) | growth (SF-268 CNS) | growth (SF-295 CNS) | growth (SF-539 CNS) | growth (UACC-257 melanoma) | growth (M14 melanoma) |
| --- | --- | --- | --- | --- | --- | --- | --- | --- | --- | --- |
| O=C(Nn1c2c(sc1=NCc1ccccc1)C(=O)c1ccccc1C2=O)c1cc2ccc1CCc1ccc(cc1)CC2 | 88.8% | 48.8% | 5.52% (active) | 40.4% | 60.3% | 58.6% | 94.8% | 87.5% | 52.6% | 19.3% |
| Nc1ncnc2c1N=C(c1ccc3c(c1)OCO3)CC(c1ccc([N+](=O)[O-])cc1)N2 (stereo not given) | 96.8% | 96.5% | 108% | 55.9% | 50.4% | 86.2% | 296% | 86.8% | 77.8% | 92.2% |
| CN1CCN(C(=O)c2ccc(NC(=O)Nc3ccc(-c4nc(N5CCOCC5)c5cccn5n4)cc3)cc2)CC1 | 7.11% (active) | 15.3% | -37% (active) | 2.25% (active) | -39.5% (active) | 4.85% (active) | -43.6% (active) | -40.1% (active) | -21.3% (active) | -22% (active) |
| O=S(=O)(NCCCNc1nccc(-c2c(-c3ccc(F)c(O)c3)nc3occn23)n1)c1ccccc1 | 90.5% | 56.8% | -0.289% (active) | 57.7% | 70.9% | 97.3% | 104% | 105% | 29.1% | 17.2% |
| N#Cc1cccc(F)c1 | 125% | 94.4% | 110% | 101% | 114% | 110% | 109% | 88.9% | 110% | 102% |
| O=C(CSc1nc2ccc([N+](=O)[O-])cc2[nH]1)Nc1ccc(F)cc1 | 66.8% | 42.1% | 36.3% | 80.3% | 87.8% | 68.8% | 52.1% | 79.8% | 44.5% | 59.9% |
| O=C(O)[C@@H]1c2ccccc2-c2ccccc2[C@H]1C(=O)O | 115% | 98% | 96.8% | 105% | 102% | 105% | 98.8% | 98.4% | 80.6% | 92.5% |
| CC1=Nc2cnc(Nc3ccc(OCCN4CCCC4)cc3)nc2Nc2ccccc21 | 56.1% | 39.6% | 68% | 59.7% | 36% | 63.9% | 85.6% | 68.6% | 89.3% | 52.6% |
| COc1cc(-c2cc(-c3ccc(N(C)C)cc3)nc(N3CCC(O)CC3)c2C#N)cc(OC)c1OC | 33% | 1.74% (active) | -45.3% (active) | -50.9% (active) | -5.34% (active) | 22.1% | -44.3% (active) | -0.969% (active) | -51.8% (active) | -69.3% (active) |
| O=C1/C(=C/c2ccc(Cl)c(Cl)c2)CN(C(=O)C(Cl)Cl)C/C1=C\c1ccc(Cl)c(Cl)c1 | -76.1% (active) | 0.245% (active) | -57.6% (active) | -34.2% (active) | -80% (active) | -64.7% (active) | -79.7% (active) | -93.2% (active) | -11.4% (active) | -66.9% (active) |
| Cc1ccccc1Cn1cnc2ccc(-c3cc(NC(=O)c4ccc(NC5CCN(C)CC5)cc4)n[nH]3)cc21 | 90.8% | 15.8% | 31.6% | 61.3% | 4.62% (active) | 69.2% | 89.9% | 27.4% | 81% | 82.9% |
| CC1Cc2c(Cl)ncnc2N(C)c2ccc(F)cc21 (stereo not given) | 110% | 99.5% | 91.3% | 98.9% | 104% | 93.8% | 91.2% | 97.5% | 70.3% | 91.5% |
| CCN(c1ccc(Cl)cc1)c1nc(-c2ccc([N+](=O)[O-])cc2)cs1 | 103% | 88.9% | 80.5% | 90.6% | 113% | 110% | 100% | 99.6% | 104% | 99.7% |
| COc1ccc(-c2nnc3n(C)c(=O)c4ccccc4n23)cc1N | 33.3% | 12.1% | 51.9% | 41% | -10.5% (active) | 55.8% | 10.7% | -5.87% (active) | 49.8% | 13.6% |
| O=S(=O)(Nc1ccccc1)c1ccc(C2CC3(Cl)C(Cl)=C(Cl)C2(Cl)C3(Cl)Cl)cc1 (stereo not given) | 66.4% | 27% | 35.1% | 59.3% | 32.9% | 57.2% | 8.38% (active) | 72.9% | 36.8% | 52.6% |
| COC(=O)c1c2c(c(C)[n+]([O-])c1C)C(=O)C=C(NCc1ccc(Br)cc1)C2=O | -87.7% (active) | 2.51% (active) | -97.9% (active) | -4.67% (active) | -46.1% (active) | -43.7% (active) | -97.9% (active) | -86.8% (active) | -80.6% (active) | -83.9% (active) |
| O=C1/C(=C/c2ccc(F)cc2)COc2ccc(O)cc21 | 96.5% | 4.82% (active) | 85.6% | 97.2% | 104% | 90% | 104% | 87.2% | 107% | 88.1% |
| CC(C)OC(=O)c1ccc2[nH]c(O)c(C(=Nc3ccc(N(C)C(=O)CN4CCN(C)CC4)cc3)c3ccccc3)c2c1 | -23% (active) | -15.2% (active) | -85% (active) | -71.4% (active) | -96.8% (active) | -32.7% (active) | -26.9% (active) | -95.6% (active) | -64.9% (active) | -85.1% (active) |
| O=C(Nc1ccc(-c2nc(N3CCOCC3)c3cccn3n2)cc1)Nc1cccnc1 | 5.28% (active) | 15.2% | -29.9% (active) | -0.801% (active) | -30.5% (active) | 11.9% | -36.4% (active) | -39.8% (active) | -11.7% (active) | -0.739% (active) |
| COc1ccc(/C=N/C2=C(C#N)C(c3cccc(Cl)c3)c3c(ccc4ccccc34)O2)cc1 (stereo not given) | 55.7% | 11.1% | 44.5% | 38% | 26.5% | 45.9% | 21.8% | 7.29% (active) | 62.6% | 15.6% |
| O=C(N/N=C/c1ccc(F)cc1)c1ccc(C(F)(F)F)nc1Nc1cccc(C(F)(F)F)c1 | 17.9% | -6.25% (active) | 2.96% (active) | -11.5% (active) | -10.7% (active) | 9.8% (active) | -44.5% (active) | -0.388% (active) | -2.34% (active) | 19.9% |
| COCCn1c(-c2csc(-c3cn(C)c4ccc(OC)cc34)n2)cc2cccnc21 | 62.7% | -25.5% (active) | 106% | 43.6% | 52.3% | 64.1% | 58.9% | 58.9% | 54.5% | 44.2% |
| CCN(CC)C(=S)SC(SC(=S)N(CC)CC)C(=O)c1nnn(-c2ccc([N+](=O)[O-])cc2)c1C | 104% | 81% | 94.3% | 95.1% | 114% | 92.9% | 100% | 98.3% | 101% | 96.9% |
| COc1ccc(-c2nc(SCC(C)C)nc(N/N=C\c3ccc(F)cc3)c2C#N)cc1 | 94.3% | 94% | 81% | 93.1% | 111% | 86.6% | 75.8% | 91.6% | 102% | 92.7% |
| C1=CN2CC(c3ccccc3)=NNC2c2ccccc21 (stereo not given) | 113% | 48.6% | 80.4% | 63.4% | 90% | 106% | 104% | 92.6% | 97.1% | 94.1% |
| COc1ccc(-c2nc3c(c(-c4ccccc4)nn3-c3ccccc3)c(-c3ccc(N4CCOCC4)cc3)c2C#N)cc1 | 106% | 96.9% | 103% | 107% | 38.6% | 112% | 91.6% | 85.9% | 101% | 101% |
| CC(C)c1ccc(NC(=O)Nc2ccc(NC(=O)CCCC(=O)NOCc3ccccc3)cc2)cc1 | 94.3% | 83.4% | 82.8% | 93.9% | 109% | 95.9% | 91.2% | 75.1% | 86.5% | 97.3% |
